Experimental data as given in the supplement of paper PMC4100887.
Counter-ions that a name gives are not always drawn. ± gives the standard deviation of the averaged measurements.

What was measured:
IMR-90 = test: relative cell viability (ATPlite) vs untreated control (fraction); higher = less toxic; conditions: 1 µM; 72 h
K562 [1] = test: as above; conditions: 1 µM; 72 h
K562 [2] = test: relative cell viability (ATPlite) vs untreated control, with imatinib (fraction); higher = less toxic; conditions: 1 µM; 72 h; imatinib 0.125 µM

Row | Compound | relative cell viability (IMR-90) | relative cell viability (K562 [1]) | relative cell viability (K562 [2])
1 | Cc1cc(C=C2C(=O)C=CC2=O)cc(C)c1O | 0.928 ± 0.045 | 0.736 ± 0.16 | 0.595 ± 0.12
2 | COc1ccc(Cl)cc1NC(=O)Nc1cc(C)nc2ccccc12 [IGF-1R Inhibitor II] | 1.04 ± 0.08 | 0.933 ± 0.014 | 0.798 ± 0.018
3 | O=C(c1ccc(Nc2nccc(-c3cc4ccccc4s3)n2)cc1)N1CCC(N2CCCC2)CC1 [IKK Inhibitor VII] | 0.972 ± 0.066 | 0.773 ± 0.022 | 0.632 ± 0.031
4 | N#CC(c1ccnc(NCCc2cccnc2)n1)c1nc2ccccc2s1 (configuration not stated) [JNK Inhibitor V] | 1.01 ± 0.077 | 0.851 ± 0.092 | 0.703 ± 0.056
5 | O=C(Nc1cc(Cl)cc2c1[nH]c1cnccc12)c1cccnc1 [IKK Inhibitor X] | 0.946 ± 0.061 | 0.896 ± 0.069 | 0.804 ± 0.023
6 | CSc1nc(-c2ccnc(NC(C)c3ccccc3)c2)c(-c2ccc(F)cc2)[nH]1 (configuration not stated) [p38 MAP Kinase Inhibitor III] | 1.03 ± 0.072 | 0.909 ± 0.024 | 0.735 ± 0.038
7 | NCCNc1ncc(C(N)=O)c(Nc2cccc(C(F)(F)F)c2)n1 [Syk Inhibitor II] | 0.974 ± 0.079 | 0.949 ± 0.058 | 0.773 ± 0.048
8 | O=C1NC(=O)C(c2c[nH]c3ccccc23)=C1c1c[nH]c2ccccc12 [Bisindolylmaleimide IV] | 0.826 ± 0.14 | 0.936 ± 0.053 | 0.851 ± 0.024
9 | O=C(O)c1ccc2c3c1cccc3c(=O)n1c3ccccc3nc21 | 0.961 ± 0.12 | 0.947 ± 0.051 | 0.811 ± 0.088
10 | O=C1NC(=O)c2c1c1c3ccccc3[nH]c1n1cncc21 [Isogranulatimide] | 1.01 ± 0.063 | 0.837 ± 0.077 | 0.773 ± 0.049
11 | CN1C(=O)C(Cc2c[nH]c3ccccc23)NC1=S (configuration not stated) [Necrostatin-1] | 0.915 ± 0.058 | 0.921 ± 0.1 | 0.785 ± 0.044
12 | COc1cc2ncc(-c3ccccc3)nc2cc1OC | 1.1 ± 0.066 | 0.888 ± 0.083 | 0.76 ± 0.045
13 | O=[N+]([O-])c1ccc(-c2nc(-c3ccc(F)cc3)c(-c3ccncc3)[nH]2)cc1 | 1.05 ± 0.089 | 0.774 ± 0.031 | 0.693 ± 0.039
14 | CS(=O)(=O)c1ccc(-c2nc(-c3ccc(F)cc3)c(-c3ccncc3)[nH]2)cc1 | 1.03 ± 0.08 | 0.831 ± 0.064 | 0.703 ± 0.043
15 | Nc1nccc(-c2c(-c3ccc(F)cc3)ncn2C2CCNCC2)n1 | 0.923 ± 0.084 | 0.755 ± 0.05 | 0.662 ± 0.046
16 | CCOC(=O)c1c(C)[nH]c(/C=C2\C(=O)Nc3ccccc32)c1C [VEGF Receptor 2 Kinase Inhibitor I] | 0.961 ± 0.063 | 0.996 ± 0.047 | 0.845 ± 0.075
17 | CCCOc1ccc(/C=C2/SC(=O)NC2=O)cc1 [PIM1/2 Kinase Inhibitor VI] | 0.916 ± 0.1 | 0.972 ± 0.031 | 0.802 ± 0.029
18 | N#Cc1c(NC(=O)c2cccc3ccccc23)sc2c1CCCC2 [JNK Inhibitor IX] | 0.97 ± 0.044 | 0.143 ± 0.058 | 0.101 ± 0.04
19 | O=Nc1c(-c2c(O)[nH]c3cc(Br)ccc23)[nH]c2ccccc12 [GSK-3 Inhibitor IX] | 0.935 ± 0.077 | 0.779 ± 0.036 | 0.599 ± 0.044
20 | O=c1c(O)c(-c2ccc(O)c(O)c2)oc2cc(O)c(O)c(O)c12 [Quercetagetin] | 0.88 ± 0.16 | 0.799 ± 0.086 | 0.64 ± 0.025
21 | O=c1cc(N2CCOCC2)oc2c1ccc1ccccc12 [DNA-PK Inhibitor II] | 1 ± 0.061 | 0.815 ± 0.041 | 0.754 ± 0.023
22 | COc1ccc(OC)c2c(=S)c3ccccc3[nH]c12 | 0.981 ± 0.051 | 0.927 ± 0.054 | 0.795 ± 0.041
23 | O=C1NCCc2[nH]c(-c3ccnc(-c4cnc5ccccc5c4)c3)cc21 [MK-2 Inhibitor III] | 0.884 ± 0.11 | 0.837 ± 0.085 | 0.709 ± 0.057
24 | CN[C@@H]1C[C@H]2O[C@@](C)([C@@H]1OC)n1c3ccccc3c3c4c(c5c6ccccc6n2c5c31)C(=O)N[C@H]4O | 0.101 ± 0.021 | 0.18 ± 0.048 | 0.14 ± 0.026
25 | N#C/C(=C(/N)Sc1ccccc1N)c1cccc(C(O)c2ccncc2)c1 (configuration not stated) [MEK Inhibitor I] | 1.02 ± 0.1 | 0.732 ± 0.045 | 0.581 ± 0.03
26 | NC(=O)Nc1cc(-c2ccccc2)sc1C(N)=O [IKK-2 Inhibitor XI] | 0.982 ± 0.094 | 0.983 ± 0.09 | 0.802 ± 0.037
27 | NC(N)=NCCNS(=O)(=O)c1cccc2cnccc12 [HA 1004, Dihydrochloride] | 1.01 ± 0.1 | 0.851 ± 0.066 | 0.756 ± 0.015
28 | CO[C@H]1C[C@@H]2CC[C@@H](C)[C@@](O)(O2)C(=O)C(=O)N2CCCC[C@H]2C(=O)O[C@H]([C@H](C)C[C@@H]2CC[C@@H](O)[C@H](OC)C2)CC(=O)[C@H](C)/C=C(\C)[C@@H](O)[C@@H](OC)C(=O)[C@H](C)C[C@H](C)/C=C/C=C/C=C/1C [Rapamycin] | 0.598 ± 0.075 | 0.585 ± 0.032 | 0.481 ± 0.036
29 | CC[n+]1c(/C=C/N(C)c2ccccc2)n(-c2ccccc2)c2ccc(-c3nc4ccccc4s3)cc21 [Akt Inhibitor IV] | 0.924 ± 0.1 | 0.169 ± 0.082 | 0.0639 ± 0.02
